Experimental data taken from the supplement of paper PMC10849652.
The full data set covers some 8,800 targets. This sample favours those with a hit. About 0.5% of all pairs of compound and target were hits.

Assays:
Experiment in all cases: log2 fold change, soluble protein after heating vs DMSO (PISA); higher = thermal stabilisation; K562 lysate, 10 uM; active = over 0.2 and 3.5 SD of the protein, either way, in both replicates (recomputed)
nilotinib = compound: Cc1cn(-c2cc(NC(=O)c3ccc(C)c(Nc4nccc(-c5cccnc5)n4)c3)cc(C(F)(F)F)c2)cn1 [nilotinib]
Procedure, shortened: (§1)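 Quantification was by TMTpro 16plex LC-MS/MS with equalised channel sums, applied to the supernatant after 21,000xg for 90 min. Samples were crude K562 extract at 1 mg/mL protein in PBS pH 7.4 with 1 mM MgCl2, treated with 10 μM compound for 30 min, heated for 3 min across 48°C-58°C, pooled and brought to 0.5% NP-40 at 4°C. Values are log-two fold changes in thermal stability relative to solvent controls, from duplicates.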

[1] = compound: Cc1nc(Nc2n[nH]c3c2CN(C(=O)N[C@H](CN(C)C)c2ccccc2)C3(C)C)c2sccc2n1
Procedure, shortened: as §1

dasatinib = compound: Cc1nc(Nc2ncc(C(=O)Nc3c(C)cccc3Cl)s2)cc(N2CCN(CCO)CC2)n1 [dasatinib]
Procedure, shortened: as §1

[2] = compound: Cc1ncc(-c2ccnc(Nc3ccc(S(C)(=O)=O)cc3)n2)n1C(C)C
Procedure, shortened: as §1

[3] = compound: Cn1cc(-c2ccc3c(c2)CCN3C(=O)Cc2cccc(C(F)(F)F)c2)c2c(N)ncnc21
Procedure, shortened: as §1

quisinostat = compound: Cn1cc(CNCC2CCN(c3ncc(C(=O)NO)cn3)CC2)c2ccccc21 [quisinostat]
Procedure, shortened: as §1

tipifarnib = compound: Cn1cncc1[C@@](N)(c1ccc(Cl)cc1)c1ccc2c(c1)c(-c1cccc(Cl)c1)cc(=O)n2C [tipifarnib]
Procedure, shortened: as §1

[4] = compound: NC(=O)Nc1cc(-c2cccc(F)c2)sc1C(=O)N[C@H]1CCCNC1
Procedure, shortened: as §1

[5] = compound: NC(=O)c1cnc(N[C@@H]2CCCC[C@@H]2N)nc1Nc1cccc(-n2nccn2)c1
Procedure, shortened: as §1

[6] = compound: NC1(c2ccc(-c3nc4ccn5c(=O)[nH]nc5c4cc3-c3ccccc3)cc2)CCC1
Procedure, shortened: as §1

Measured: log2 fold change

GLYR1 (UniProt Q49A26)
inactive: nilotinib 0.082 | [1] 0.02 | dasatinib -0.053 | [2] 0.053 | [3] -0.048 | quisinostat -0.119 | tipifarnib -0.12 | [4] -0.049 | [5] -0.012 | [6] 0.023

HK1 isoform 2 (UniProt P19367)
inactive: nilotinib 0.011 | [1] 0 | dasatinib -0.026 | [2] -0.005 | [3] -0.008 | quisinostat -0.013 | tipifarnib 0.007 | [4] 0.008 | [5] -0.005 | [6] 0

HSPA8 (UniProt E9PN89)
inactive: nilotinib 0.013 | [1] -0.008 | dasatinib -0.209 | [2] -0.055 | [3] -0.032 | quisinostat -0.415 | tipifarnib 0.006 | [4] 0 | [5] 0.084 | [6] -0.089

HSPB1 (UniProt P04792)
inactive: nilotinib -0.001 | [1] 0.003 | dasatinib -0.032 | [2] 0.012 | [3] 0.015 | quisinostat 0.025 | tipifarnib -0.006 | [4] 0.006 | [5] 0 | [6] 0.006

IL18R1 (UniProt Q13478)
Chain of UniProt Q13478 (Q13478 whole entry, looked up): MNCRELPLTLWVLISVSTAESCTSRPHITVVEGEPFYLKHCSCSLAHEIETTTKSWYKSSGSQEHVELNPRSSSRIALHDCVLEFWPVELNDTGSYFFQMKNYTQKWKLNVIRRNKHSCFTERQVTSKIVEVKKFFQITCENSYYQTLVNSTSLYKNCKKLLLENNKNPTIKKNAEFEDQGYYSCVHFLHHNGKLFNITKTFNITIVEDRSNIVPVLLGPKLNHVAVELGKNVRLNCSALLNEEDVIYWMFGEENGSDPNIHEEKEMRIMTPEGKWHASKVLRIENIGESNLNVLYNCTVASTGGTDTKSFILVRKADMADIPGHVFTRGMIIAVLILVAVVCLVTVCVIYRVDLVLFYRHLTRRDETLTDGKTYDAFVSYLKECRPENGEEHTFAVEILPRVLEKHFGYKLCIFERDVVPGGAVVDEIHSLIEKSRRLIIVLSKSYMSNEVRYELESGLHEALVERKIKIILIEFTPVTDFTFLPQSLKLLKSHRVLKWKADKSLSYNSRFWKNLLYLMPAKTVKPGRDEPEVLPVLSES
inactive: nilotinib 0.02 | [1] 0.136 | dasatinib 0.181 | [2] -0.108 | [3] 0.004 | quisinostat 0.067 | tipifarnib 0.118 | [4] 0.155 | [5] -0.055 | [6] 0.211

HNRNPM (UniProt P52272)
inactive: nilotinib 0.022 | [1] -0.043 | dasatinib -0.109 | [2] -0.05 | [3] 0.01 | quisinostat 0.055 | tipifarnib -0.112 | [4] 0.054 | [5] -0.002 | [6] 0.053

HECTD3 (UniProt Q5T447)
Chain of UniProt Q5T447 (Q5T447 whole entry, looked up): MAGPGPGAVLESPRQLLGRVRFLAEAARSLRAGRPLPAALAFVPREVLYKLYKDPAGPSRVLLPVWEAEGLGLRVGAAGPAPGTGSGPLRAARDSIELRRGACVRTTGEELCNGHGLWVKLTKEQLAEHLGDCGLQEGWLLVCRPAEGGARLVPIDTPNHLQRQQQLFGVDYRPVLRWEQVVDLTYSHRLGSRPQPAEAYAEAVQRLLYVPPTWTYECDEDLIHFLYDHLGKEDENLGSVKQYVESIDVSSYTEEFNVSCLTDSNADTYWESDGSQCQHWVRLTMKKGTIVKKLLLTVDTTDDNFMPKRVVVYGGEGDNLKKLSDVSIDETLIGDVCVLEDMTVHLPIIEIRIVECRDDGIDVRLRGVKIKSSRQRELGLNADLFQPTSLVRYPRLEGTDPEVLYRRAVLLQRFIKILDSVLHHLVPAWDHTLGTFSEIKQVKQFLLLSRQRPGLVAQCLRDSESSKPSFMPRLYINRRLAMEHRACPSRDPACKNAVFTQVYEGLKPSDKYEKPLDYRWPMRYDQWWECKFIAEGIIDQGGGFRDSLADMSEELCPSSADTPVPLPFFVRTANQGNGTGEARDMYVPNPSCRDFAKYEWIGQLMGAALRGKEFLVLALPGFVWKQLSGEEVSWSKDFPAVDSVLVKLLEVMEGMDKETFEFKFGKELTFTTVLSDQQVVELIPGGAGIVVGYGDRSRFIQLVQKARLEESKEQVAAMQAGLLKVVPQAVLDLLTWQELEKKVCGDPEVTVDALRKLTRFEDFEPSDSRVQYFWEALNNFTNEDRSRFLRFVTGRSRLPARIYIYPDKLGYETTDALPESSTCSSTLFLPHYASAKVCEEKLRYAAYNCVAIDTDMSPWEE
inactive: nilotinib -0.004 | [1] 0.041 | dasatinib -0.016 | [2] -0.012 | [3] 0.006 | quisinostat 0.026 | tipifarnib 0.059 | [4] 0.05 | [5] 0.003 | [6] 0.056

HAUS7 isoform 2 (UniProt Q99871)
inactive: nilotinib 0.021 | [1] 0.007 | dasatinib 0.015 | [2] 0.055 | [3] -0.026 | quisinostat -0.037 | tipifarnib -0.011 | [4] 0.063 | [5] 0.024 | [6] -0.047

GMPS (UniProt P49915)
inactive: nilotinib -0.006 | [1] -0.019 | dasatinib -0.016 | [2] 0 | [3] 0 | quisinostat 0.041 | tipifarnib -0.008 | [4] 0.001 | [5] 0.001 | [6] 0.009

IMPDH2 (UniProt P12268)
inactive: nilotinib 0 | [1] -0.009 | dasatinib -0.036 | [2] -0.009 | [3] 0.004 | quisinostat -0.073 | tipifarnib 0.029 | [4] 0.006 | [5] -0.016 | [6] 0.031

GON4L (UniProt Q3T8J9)
inactive: nilotinib 0.003 | [1] 0.012 | dasatinib 0.025 | [2] 0.067 | [3] 0.041 | quisinostat -0.061 | tipifarnib -0.01 | [4] 0.019 | [5] -0.02 | [6] 0.022

ISY1 isoform 1 (UniProt Q9ULR0)
inactive: nilotinib 0.012 | [1] 0.026 | dasatinib 0.002 | [2] -0.024 | [3] -0.082 | quisinostat -0.036 | tipifarnib -0.018 | [4] 0.014 | [5] -0.012 | [6] -0.01

HNRNPLL (UniProt Q8WVV9)
inactive: nilotinib -0.031 | [1] 0.009 | dasatinib -0.019 | [2] 0.008 | [3] -0.001 | quisinostat -0.063 | tipifarnib -0.008 | [4] 0.001 | [5] 0.015 | [6] -0.013

HMGB1 (UniProt P09429)
inactive: nilotinib 0.056 | [1] -0.002 | dasatinib 0.03 | [2] 0.064 | [3] -0.03 | quisinostat 0.108 | tipifarnib 0.026 | [4] -0.021 | [5] 0 | [6] -0.011

HNRNPUL1 (UniProt Q9BUJ2)
inactive: [1] 0.018 | dasatinib -0.012 | [2] 0.006 | [3] 0.01 | quisinostat 0.015 | tipifarnib 0.019 | [4] 0.045 | [5] -0.003 | [6] -0.009
active: nilotinib -0.291

HERC2 (UniProt O95714)
inactive: nilotinib -0.077 | [1] 0.017 | dasatinib 0.032 | [2] -0.034 | [3] 0.118 | quisinostat -0.061 | tipifarnib 0.007 | [4] 0.028 | [5] -0.047 | [6] 0.085

HELQ (UniProt Q8TDG4)
Chain of UniProt Q8TDG4 (Q8TDG4 whole entry, looked up): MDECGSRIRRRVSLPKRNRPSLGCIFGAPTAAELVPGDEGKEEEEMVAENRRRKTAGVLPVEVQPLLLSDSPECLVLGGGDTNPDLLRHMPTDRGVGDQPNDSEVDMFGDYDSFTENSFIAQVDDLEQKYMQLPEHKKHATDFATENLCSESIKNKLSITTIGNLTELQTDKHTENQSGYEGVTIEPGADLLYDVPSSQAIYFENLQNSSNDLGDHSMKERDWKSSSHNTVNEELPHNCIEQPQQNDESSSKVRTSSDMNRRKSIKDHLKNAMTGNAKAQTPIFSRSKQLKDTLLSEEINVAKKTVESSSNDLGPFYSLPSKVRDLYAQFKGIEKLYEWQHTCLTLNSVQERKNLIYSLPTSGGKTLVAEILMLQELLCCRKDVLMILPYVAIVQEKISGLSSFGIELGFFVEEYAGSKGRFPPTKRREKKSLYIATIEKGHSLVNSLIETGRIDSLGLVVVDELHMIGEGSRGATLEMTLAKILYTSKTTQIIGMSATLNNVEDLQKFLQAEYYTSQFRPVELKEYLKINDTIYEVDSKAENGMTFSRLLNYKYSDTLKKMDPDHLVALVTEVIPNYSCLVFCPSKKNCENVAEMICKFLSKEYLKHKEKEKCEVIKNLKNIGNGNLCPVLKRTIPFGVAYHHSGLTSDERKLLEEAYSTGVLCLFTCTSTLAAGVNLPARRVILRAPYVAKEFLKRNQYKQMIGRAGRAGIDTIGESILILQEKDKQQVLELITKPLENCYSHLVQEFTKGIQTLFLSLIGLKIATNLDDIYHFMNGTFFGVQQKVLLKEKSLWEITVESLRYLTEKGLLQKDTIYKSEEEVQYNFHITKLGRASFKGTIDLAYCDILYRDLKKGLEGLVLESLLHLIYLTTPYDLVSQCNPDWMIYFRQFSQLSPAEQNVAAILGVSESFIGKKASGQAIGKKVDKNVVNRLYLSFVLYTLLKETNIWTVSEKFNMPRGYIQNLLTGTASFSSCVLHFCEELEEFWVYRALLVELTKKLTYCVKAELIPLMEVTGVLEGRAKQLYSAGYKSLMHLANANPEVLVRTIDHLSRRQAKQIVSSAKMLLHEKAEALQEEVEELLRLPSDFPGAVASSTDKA
inactive: dasatinib 0.021 | [2] 0.051 | [3] -0.028 | quisinostat -0.024 | tipifarnib 0.033 | [4] -0.013 | [5] 0.122 | [6] 0.009
active: nilotinib -0.486 | [1] -0.433

GUSB (UniProt P08236)
inactive: nilotinib 0.028 | [1] -0.067 | dasatinib 0.007 | [2] -0.026 | [3] -0.002 | quisinostat -0.109 | tipifarnib -0.066 | [4] -0.041 | [5] 0.001 | [6] -0.01

HNRNPUL2 (UniProt Q1KMD3)
Chain of UniProt Q1KMD3 (Q1KMD3 whole entry, looked up): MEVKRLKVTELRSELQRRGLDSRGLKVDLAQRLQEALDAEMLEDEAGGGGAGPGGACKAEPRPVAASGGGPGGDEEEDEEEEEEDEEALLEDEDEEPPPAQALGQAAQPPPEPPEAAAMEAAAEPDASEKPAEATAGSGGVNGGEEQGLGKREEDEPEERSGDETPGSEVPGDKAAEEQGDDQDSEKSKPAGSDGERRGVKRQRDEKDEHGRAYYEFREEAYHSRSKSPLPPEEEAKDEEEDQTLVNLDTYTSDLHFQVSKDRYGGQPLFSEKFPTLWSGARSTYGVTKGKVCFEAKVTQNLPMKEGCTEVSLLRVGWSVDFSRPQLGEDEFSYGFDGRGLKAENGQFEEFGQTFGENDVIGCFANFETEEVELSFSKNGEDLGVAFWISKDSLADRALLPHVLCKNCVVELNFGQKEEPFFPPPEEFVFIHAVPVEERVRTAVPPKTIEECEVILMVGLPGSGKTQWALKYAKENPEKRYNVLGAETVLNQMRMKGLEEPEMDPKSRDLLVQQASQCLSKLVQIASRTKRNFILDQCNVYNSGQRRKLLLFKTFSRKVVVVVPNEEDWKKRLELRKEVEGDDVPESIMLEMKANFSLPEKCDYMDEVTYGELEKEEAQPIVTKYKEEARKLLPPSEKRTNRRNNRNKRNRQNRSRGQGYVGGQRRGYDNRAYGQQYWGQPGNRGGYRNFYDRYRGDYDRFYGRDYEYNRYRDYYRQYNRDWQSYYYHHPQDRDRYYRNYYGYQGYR
inactive: nilotinib -0.037 | [1] 0.02 | dasatinib 0.002 | [2] 0.009 | [3] -0.005 | quisinostat -0.046 | tipifarnib 0.008 | [4] 0 | [5] 0.004 | [6] -0.008

H2AFY (UniProt O75367)
inactive: nilotinib 0.013 | [1] 0.003 | dasatinib -0.087 | [2] -0.003 | [3] 0.005 | quisinostat -0.099 | tipifarnib 0.005 | [4] 0.058 | [5] 0.001 | [6] -0.034

KHDRBS1 (UniProt Q07666)
inactive: nilotinib -0.032 | [1] -0.012 | dasatinib -0.048 | [2] -0.011 | [3] -0.003 | quisinostat 0.037 | tipifarnib 0.032 | [4] 0.005 | [5] 0.011 | [6] 0.028

GSE1 (UniProt Q14687)
inactive: nilotinib -0.017 | [1] 0.007 | dasatinib -0.064 | [2] 0.036 | [3] -0.005 | quisinostat -0.093 | tipifarnib -0.02 | [4] 0.059 | [5] 0.012 | [6] 0.029

HK2 (UniProt P52789)
inactive: nilotinib 0.065 | [1] -0.003 | dasatinib -0.052 | [2] 0 | [3] 0.033 | quisinostat -0.079 | tipifarnib -0.01 | [4] 0.048 | [5] 0.035 | [6] -0.031

HNRNPD isoform 3 (UniProt Q14103)
inactive: nilotinib 0.012 | [1] -0.073 | dasatinib 0.017 | [2] 0.017 | [3] 0.065 | quisinostat 0.005 | tipifarnib -0.002 | [4] 0.021 | [5] 0.028 | [6] -0.033

GPX4 (UniProt P36969)
Chain of UniProt P36969 (P36969 whole entry, looked up): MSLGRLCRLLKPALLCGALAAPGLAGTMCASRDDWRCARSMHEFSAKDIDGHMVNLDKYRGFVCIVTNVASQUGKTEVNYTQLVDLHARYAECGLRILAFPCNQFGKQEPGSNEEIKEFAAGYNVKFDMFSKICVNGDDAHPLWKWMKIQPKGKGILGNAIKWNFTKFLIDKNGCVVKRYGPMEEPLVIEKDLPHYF
inactive: nilotinib -0.011 | [1] -0.001 | dasatinib 0.01 | [2] 0.039 | [3] -0.024 | quisinostat -0.012 | tipifarnib -0.009 | [4] 0.02 | [5] -0.011 | [6] 0.011

IFNGR1 (UniProt P15260)
inactive: nilotinib 0.227 | [1] -0.068 | dasatinib -0.018 | [2] 0.133 | [3] -0.125 | quisinostat 0.047 | tipifarnib -0.08 | [4] 0.013 | [5] 0.084 | [6] -0.101

INTS8 (UniProt Q75QN2)
inactive: nilotinib 0.035 | [1] 0.044 | dasatinib -0.072 | [2] 0.049 | [3] 0.021 | quisinostat 0.003 | tipifarnib -0.009 | [4] 0.067 | [5] -0.035 | [6] -0.029

INTS7 (UniProt Q9NVH2)
inactive: nilotinib -0.02 | [1] -0.014 | dasatinib -0.004 | [2] -0.009 | [3] -0.008 | quisinostat -0.071 | tipifarnib 0.037 | [4] 0.088 | [5] 0.032 | [6] -0.002

GNL3 (UniProt Q9BVP2)
inactive: nilotinib 0.008 | [1] -0.022 | dasatinib -0.005 | [2] 0.029 | [3] -0.003 | quisinostat -0.164 | tipifarnib 0.013 | [4] 0.038 | [5] 0.022 | [6] -0.031

GTF2H4 (UniProt Q92759)
Chain of UniProt Q92759 (Q92759 whole entry, looked up): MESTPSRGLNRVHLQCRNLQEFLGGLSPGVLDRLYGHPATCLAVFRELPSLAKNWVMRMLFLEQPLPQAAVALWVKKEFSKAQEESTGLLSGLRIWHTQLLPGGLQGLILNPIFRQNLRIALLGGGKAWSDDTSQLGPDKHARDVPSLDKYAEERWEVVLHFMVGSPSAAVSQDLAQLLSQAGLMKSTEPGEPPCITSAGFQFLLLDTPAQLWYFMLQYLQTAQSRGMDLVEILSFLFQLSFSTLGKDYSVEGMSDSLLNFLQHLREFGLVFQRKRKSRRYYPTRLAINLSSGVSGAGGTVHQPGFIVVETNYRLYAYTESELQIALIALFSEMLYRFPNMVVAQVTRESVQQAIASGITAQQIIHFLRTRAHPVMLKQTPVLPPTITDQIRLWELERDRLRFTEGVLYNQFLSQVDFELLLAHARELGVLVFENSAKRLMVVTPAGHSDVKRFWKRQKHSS
inactive: nilotinib 0.006 | [1] 0.021 | dasatinib 0.003 | [2] 0.019 | [3] -0.011 | quisinostat -0.029 | tipifarnib -0.008 | [4] 0.07 | [5] 0.04 | [6] -0.08

ISOC2 (UniProt Q96AB3)
Chain of UniProt Q96AB3 (Q96AB3 whole entry, looked up): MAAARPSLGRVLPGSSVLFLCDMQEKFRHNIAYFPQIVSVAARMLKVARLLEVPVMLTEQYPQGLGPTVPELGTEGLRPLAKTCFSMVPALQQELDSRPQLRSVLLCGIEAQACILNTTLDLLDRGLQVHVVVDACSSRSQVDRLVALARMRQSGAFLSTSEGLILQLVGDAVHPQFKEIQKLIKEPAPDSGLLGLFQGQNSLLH
inactive: nilotinib 0.012 | [1] 0.022 | dasatinib 0.026 | [2] 0.091 | [3] 0 | quisinostat -0.053 | tipifarnib -0.017 | [4] -0.05 | [5] -0.045 | [6] -0.036

GOLGA1 (UniProt Q92805)
Chain of UniProt Q92805 (Q92805 whole entry, looked up): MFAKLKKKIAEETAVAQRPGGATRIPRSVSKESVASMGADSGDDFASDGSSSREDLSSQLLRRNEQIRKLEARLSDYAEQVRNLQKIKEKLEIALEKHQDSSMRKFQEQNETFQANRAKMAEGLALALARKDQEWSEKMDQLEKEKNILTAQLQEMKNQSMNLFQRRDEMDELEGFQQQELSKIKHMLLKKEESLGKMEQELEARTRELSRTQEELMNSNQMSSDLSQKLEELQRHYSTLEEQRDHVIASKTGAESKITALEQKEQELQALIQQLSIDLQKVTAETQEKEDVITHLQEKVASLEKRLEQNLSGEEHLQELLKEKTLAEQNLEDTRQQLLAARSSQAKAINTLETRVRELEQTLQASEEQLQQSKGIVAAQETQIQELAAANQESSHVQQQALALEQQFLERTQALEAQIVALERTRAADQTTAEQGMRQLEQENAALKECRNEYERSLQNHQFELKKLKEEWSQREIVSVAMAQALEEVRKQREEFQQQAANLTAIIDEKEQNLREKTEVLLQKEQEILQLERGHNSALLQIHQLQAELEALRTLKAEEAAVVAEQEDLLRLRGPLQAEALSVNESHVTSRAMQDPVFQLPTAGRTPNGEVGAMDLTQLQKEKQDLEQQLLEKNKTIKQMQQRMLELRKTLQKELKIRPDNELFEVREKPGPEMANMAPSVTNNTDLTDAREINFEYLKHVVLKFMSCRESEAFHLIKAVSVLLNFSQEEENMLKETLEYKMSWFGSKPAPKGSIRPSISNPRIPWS
inactive: nilotinib 0.033 | [1] -0.009 | dasatinib -0.026 | [2] -0.015 | [3] 0.022 | quisinostat -0.073 | tipifarnib -0.099 | [4] 0.042 | [5] 0.106 | [6] 0.004

KHK isoform 2 (UniProt P50053)
inactive: nilotinib -0.004 | [1] 0.035 | dasatinib -0.075 | [2] -0.02 | [3] -0.035 | quisinostat -0.021 | tipifarnib -0.043 | [4] -0.019 | [5] -0.018 | [6] -0.023
